Assay outcomes as filed in PubChem.
Shown are actives, neighbours in structure and some others; about 1.3% of the full set was active somewhere.
EPAC2 ag = activates human EPAC2 exchange factor; EPAC2 activation, biochemical qHTS; response scale: 100% = 6.5 mM cAMP response; AID 720711; Q8WZA2; Potency, µM (doses to about 154 µM), for the others: top-dose activation, most hits filed as activators; 360,000 tested, 0.079% active; also: nearly all actives have a fitted effect of over 50% in size
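Exchange assay: 100 nM EPAC2 with 250 nM Rap1B-BODIPY-GDP and 50 uM GDP. Fluorescence (ex 480/em 540 nm) read every 5 min for 30 min at room temperature. Data normalized to 6.5 mM cAMP as agonist control.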
EPAC1 agonist = activates human EPAC1 exchange factor; O95398; EPAC1 agonist qHTS, biochemical assay; response scale: 100% = response to 6.5 mM cAMP; Potency, µM (doses to about 154 µM), for inactives: at the highest dose activation, actives largely listed as activators; 360,000 tested, 0.073% active; AID 720707; also: nearly all actives have a fitted effect of over 60% in size
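Nucleotide exchange by EPAC1 (100 nM) on Rap1B–BODIPY-GDP (250 nM) in the presence of 50 uM GDP is tracked fluorescently at 480/540 nm over 30 min. Signals are normalized to a 6.5 mM cAMP control.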
BRCA1 expr act = BRCA1 expression activation; MCF7-BRCA1-FFLuc reporter, luminescence, 48 h; response scale: scaled: vehicle 0%, 10 µM genistein 100%; Potency, µM (series often up to 46.1 µM), without a hit: at the highest dose activation, most hits filed as activators; 380,000 tested, 1.1% active; AID 624202; also: nearly all actives have a fitted effect of over 80% in size
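Cells: MCF7-BRCA1-FFLuc, 2000/well. Exposure: 48 h, 37 °C, 5% CO2. Read: luminescence, 15 min post-substrate. Controls: genistein 10 microM (maximal activation), DMSO (neutral).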
RGS4 inh = human RGS4 inhibition; P49798; 390,000 tested, 0.039% active; AID 504845; Transcreener GDP fluorescence polarization, RGS4-accelerated GTP hydrolysis; Potency, µM (series often up to 114 µM), for the others: at the top dose activity change, negative = inhibition, hits mostly inhibitors; also: % is scaled to controls: 0 for no effect and ±100 for the full control effect; nearly all actives have a fitted effect of over 75% in size
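MLSMR compounds (23 nl, pin-transferred) preincubated 10 min at room temperature with a 500nM (2x) first reagent, then RGS4 at 900nM (2x) plus Transcreener GDP mix added; fluorescence polarization (620/688 nm) read before and after 90 min at 30 °C.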
EPAC2 antagonist = blocks human EPAC2 exchange factor. Q8WZA2. EPAC2 GEF exchange of Rap1B-BODIPY-GDP, fluorescence. Potency, µM (doses to about 114 µM), without a hit: at the highest dose activity, negative = inhibition, hits mostly inhibitors. 360,000 tested, 0.18% active; also: % is scaled to controls: 0 for no effect and ±100 for the full control effect; nearly all actives have a fitted effect of over 45% in size
EPAC1 antagonist = antagonists of human EPAC1; EPAC1 GEF assay, Rap1b-BODIPY-GDP exchange fluorescence; 360,000 tested, 0.14% active; Potency, µM (highest dose often 115 µM), for the others: top-dose activity change, negative = inhibition, hits mostly inhibitors; O95398; AID 720709;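 also: plate controls were vehicle for no effect and positive control for full effect; nearly all actives have a fitted effect of over 50% in size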
* = called active by the depositor; u = inconclusive; x = no result shown; [ ] = remark or other dose. Calls follow the shape of the dose curve; as a rule, active = well fitted curve in the direction sought with a large enough effect; inconclusive = small, poorly fitted or top-dose-only effect, or another doubt; inactive = no such curve, though single readings can be large; an effect the other way counts as inactive or inconclusive. Potency is read from the fitted curve at half-maximal effect.

SMILES	EPAC2 ag	EPAC1 agonist	BRCA1 expr act	RGS4 inh	EPAC2 antagonist	EPAC1 antagonist
Cc1ccc(C(=O)Cc2cc3ccccc3oc2=O)c(C)c1	5%	-3%	4µM*	4%	4%	7%
O=C(Nc1ccccc1Cl)c1ccn[nH]1	6%	0%	13µM*	6%	15%	6%
CN(C(=O)CSc1ccc2c(c1)OCCO2)c1ccccc1	0%	-14%	10µM*	-20%	-1%	3%
COc1ccc(-c2nc(C)c(CCNS(=O)(=O)c3cc(Cl)ccc3Cl)s2)cc1	x	x	0%	-19%	x	x
O=c1cc(-c2ccc(O)cc2)oc2c(O)c(O)c(O)c(O)c12	4%	-6%	-2%	-4%	-14%	6.3µM*
CCN(CCn1cccn1)C(=O)c1cc(COc2cc(C)ccc2C)on1	-2%	-10%	13µM*	10%	-26%	-15%
Cc1ccc(-c2cnc3cccnn23)cc1F	3%	1%	20%	x	-26%	-2%
CC(C)(C)OC(=O)N1CCC[C@H]1C(=O)N/N=C/c1ccc2nccnc2c1	6%	6%	-1%	12%	-4%	-9%
Cc1c(N/N=C(\C#N)C(=O)c2ccccc2)c(=O)n(-c2ccccc2)n1C	-127%	-161%	-58%	-16%	35%	0%
O=C(NN=Cc1ccc2c(c1)OCO2)NN=Cc1ccc2c(c1)OCO2	-1%	1%	70%	10%	3%	-5%
COc1cc2c(cc1OC)C(=O)C(Br)CC2 (configuration not stated)	11%	-7%	-76%	x	28µM*	45µM*
CCN(CC)C(=O)c1cc(-c2ccc(Br)cc2)on1	3%	2%	7.9µM*	7%	-3%	3%
O=C(NCc1ccccc1)N1CCOCC1	-5%	14%	-2%	0%	4%	7%
Cc1c(C(=O)Nc2ccccc2)cnn1-c1ccccc1	4%	-3%	u	-41%	-3%	-13%
C[C@@]12C(=O)Nc3cc(F)ccc3C(=O)N1[C@H]1c3cc(Br)ccc3OC[C@@H]1[C@@H]2c1ccccc1	79µM*	-9%	-53%	-3%	150%	6%
Cc1ccc(NCc2nc3ccccc3n2C)cc1C	3%	-1%	7.9µM*	-21%	0%	-8%
Cc1ccc(OCC(=O)c2cc(C)n(C3CC3)c2C)c([N+](=O)[O-])n1	-2%	-6%	0%	-6%	5%	5%
CSc1ccccc1OCc1cc(C(=O)NCc2cccc(C)n2)no1	-5%	-3%	6.3µM*	-4%	-2%	-1%
CCN1C(=O)N(S(=O)(=O)C(F)(F)F)[C@@H](c2ccccc2)C(C(=O)OC)=C1C	3%	-20%	-3%	8%	32µM*	-9%
COc1ccccc1N1CCN(/N=C/C(Cl)=C/c2ccccc2)CC1	0%	-1%	4µM*	-25%	2%	-1%
CN(C)CCNC(=O)C(=O)Nc1cc2c3c(c1)CCN3C(=O)CC2	16%	4%	-17%	6%	0%	-8%
Cc1ccccc1NC(=O)CSc1nc(N)c(C#N)c(-c2cccs2)c1C#N	-1%	-17%	-30%	-8%	11%	10%
O=C(CN1CCCC1)N1c2ccccc2C=Cc2ccccc21	1%	2%	1%	-4%[56.9 µM]	3%	0%
Cc1occc1C(=O)N/N=C/c1ccc(Br)s1	5%	3%	8.9µM*	-14%	2%	-6%
O=C(N/N=C\c1ccc(COc2ccc([N+](=O)[O-])cc2)o1)c1ccc(Cl)cc1	5%	8%	-28%	0%	-1%	-2%
